From PubChem BioAssay come the findings set out here.

Broadly, the inhibition is the drop in the measured response relative to a control, in per cent.

Experiment [1] can be described thus: rapamycin-like changes in RPL19A-GFP expression – cell-based, S. cerevisiae, multiplex flow cytometry, primary screen (AID 1862; in the data active means percent of DMSO control GFP below about 86%;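 further: lower values mimic rapamycin by blocking the RPL19A rise seen in DMSO cells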). The settings on record: S. cerevisiae RPL19A-GFP strain, flow cytometry fluorescence, 3 h; at 10 µM; stronger effect = lower value. For orientation: In flow cytometry, cells or beads pass a laser one at a time.
Experiment [2] is described as follows: TOR pathway GLN3 branch reporter MEP2-GFP changes – S. cerevisiae, multiplex flow cytometry, primary screen (AID 1867).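 Further: median GFP channel fluorescence of barcode-gated MEP2-GFP cells measured by flow cytometry.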 The settings on record: S. cerevisiae MEP2-GFP strain, 3 h, at 10 µM, stronger effect = higher value, 100% means same as DMSO wells.
Experiment [3] is described as follows: TOR pathway RTG branch CIT2 reporter changes – S. cerevisiae, GFP fusion, multiplex flow cytometry, primary screen (AID 1870;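 active means percent response above a set limit, the screen-wide mean plus 3 SD, cut at about 130% in these data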;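 further: barcoded CIT2-GFP strain pooled with four other GFP strains with rapamycin as positive control; median GFP fluorescence per well over plate mean of DMSO wells so 100% = DMSO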). Particulars: S. cerevisiae CIT2-GFP expression, 3 h, at 10 µM, stronger effect = higher value.
Experiment [4] is described as follows: TOR pathway LAP4-GFP level changes – S. cerevisiae, multiplex flow cytometry, primary screen (AID 1873;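 active means GFP signal, as percent of the solvent control, above the screen mean plus 3 SD, about 149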). Particulars: S. cerevisiae LAP4-GFP expression, 3 h, at 10 µM, stronger effect = higher value.
Experiment [5] in a line: yeast AGP1-GFP level changes, GLN3 branch – cell-based, multiplex flow cytometry, S. cerevisiae, primary screen (AID 1887;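 active means GFP signal above the screen-wide mean plus 3 SD, that is over about 124.5% of the solvent control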;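 further: AGP1-GFP fusion strain of S. cerevisiae within a five-strain barcoded multiplex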). Particulars: 3 h, at 10 µM, stronger effect = higher value.
Experiment [6] in a line: reduced mouse 2C T cell binding to pMHC/ICAM-1 vesicles – MLPCN validation set, flow cytometry, LFA-1/ICAM-1 modulator project, pilot screen (AID 2523;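 active means response below a set limit, under 55% cells CD8-positive and vesicle-bound, and CD8 cells' 90th-percentile brightness under 279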;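 on vesicle binding response: mean PE anti-B7-1 fluorescence of CD8+ cells relative to row control; 100% = QL9-loaded vesicles with DMSO vehicle in the same plate row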). Particulars: 2C mouse CD8+ T cells, at 7 µM, stronger effect = lower value; double positive events: measured here: CD8+/vesicle+ event percentage.
For experiment [7], the target named is Integrin beta-1 (Homo sapiens) + Integrin alpha-4 (Homo sapiens) (UniProt P13612+P05556). As to the kind of experiment: alpha4beta1 integrin LIBS antibody binding reduction – U937 cells, HUTS-21 mAb, flow cytometry, validation set, VLA-4 allosteric modulator project, pilot screen (AID 2674;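 active means inhibition above 50%, about 3 SD of the validation set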;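 further: antibody binding induced by the VLA-4 ligand LDV present at three times its Kd; 0% = LDV ligand with antibody and no compound and 100% = antibody without LDV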). Particulars: HUTS-21 LIBS mAb binding, at 6.7 µM, stronger effect = higher value, binding induced by LDV ligand.
Integrin beta-1 (Homo sapiens) + Integrin alpha-4 (Homo sapiens), sequence (P05556 whole entry, looked up): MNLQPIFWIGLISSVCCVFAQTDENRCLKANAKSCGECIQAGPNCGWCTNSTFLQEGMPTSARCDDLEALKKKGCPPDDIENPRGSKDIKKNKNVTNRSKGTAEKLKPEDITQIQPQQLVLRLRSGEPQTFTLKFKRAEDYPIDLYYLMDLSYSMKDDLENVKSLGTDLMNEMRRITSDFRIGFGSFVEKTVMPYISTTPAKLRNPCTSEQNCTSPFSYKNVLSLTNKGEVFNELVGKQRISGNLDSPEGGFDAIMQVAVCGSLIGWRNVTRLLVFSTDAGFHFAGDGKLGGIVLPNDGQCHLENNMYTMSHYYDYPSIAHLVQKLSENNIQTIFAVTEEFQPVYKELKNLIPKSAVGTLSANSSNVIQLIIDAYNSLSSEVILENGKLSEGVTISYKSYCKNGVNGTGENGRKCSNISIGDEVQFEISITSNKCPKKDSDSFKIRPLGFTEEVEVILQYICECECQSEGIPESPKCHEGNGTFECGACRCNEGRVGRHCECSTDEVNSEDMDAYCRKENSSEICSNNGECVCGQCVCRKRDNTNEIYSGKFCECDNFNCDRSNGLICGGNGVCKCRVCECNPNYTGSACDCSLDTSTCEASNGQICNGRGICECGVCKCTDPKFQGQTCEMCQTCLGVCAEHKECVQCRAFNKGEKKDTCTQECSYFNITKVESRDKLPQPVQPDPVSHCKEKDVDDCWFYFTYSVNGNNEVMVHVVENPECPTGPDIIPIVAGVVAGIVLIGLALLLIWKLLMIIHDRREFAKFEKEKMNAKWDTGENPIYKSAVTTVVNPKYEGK
Integrin beta-1 (Homo sapiens) + Integrin alpha-4 (Homo sapiens), sequence (P13612 whole entry, looked up): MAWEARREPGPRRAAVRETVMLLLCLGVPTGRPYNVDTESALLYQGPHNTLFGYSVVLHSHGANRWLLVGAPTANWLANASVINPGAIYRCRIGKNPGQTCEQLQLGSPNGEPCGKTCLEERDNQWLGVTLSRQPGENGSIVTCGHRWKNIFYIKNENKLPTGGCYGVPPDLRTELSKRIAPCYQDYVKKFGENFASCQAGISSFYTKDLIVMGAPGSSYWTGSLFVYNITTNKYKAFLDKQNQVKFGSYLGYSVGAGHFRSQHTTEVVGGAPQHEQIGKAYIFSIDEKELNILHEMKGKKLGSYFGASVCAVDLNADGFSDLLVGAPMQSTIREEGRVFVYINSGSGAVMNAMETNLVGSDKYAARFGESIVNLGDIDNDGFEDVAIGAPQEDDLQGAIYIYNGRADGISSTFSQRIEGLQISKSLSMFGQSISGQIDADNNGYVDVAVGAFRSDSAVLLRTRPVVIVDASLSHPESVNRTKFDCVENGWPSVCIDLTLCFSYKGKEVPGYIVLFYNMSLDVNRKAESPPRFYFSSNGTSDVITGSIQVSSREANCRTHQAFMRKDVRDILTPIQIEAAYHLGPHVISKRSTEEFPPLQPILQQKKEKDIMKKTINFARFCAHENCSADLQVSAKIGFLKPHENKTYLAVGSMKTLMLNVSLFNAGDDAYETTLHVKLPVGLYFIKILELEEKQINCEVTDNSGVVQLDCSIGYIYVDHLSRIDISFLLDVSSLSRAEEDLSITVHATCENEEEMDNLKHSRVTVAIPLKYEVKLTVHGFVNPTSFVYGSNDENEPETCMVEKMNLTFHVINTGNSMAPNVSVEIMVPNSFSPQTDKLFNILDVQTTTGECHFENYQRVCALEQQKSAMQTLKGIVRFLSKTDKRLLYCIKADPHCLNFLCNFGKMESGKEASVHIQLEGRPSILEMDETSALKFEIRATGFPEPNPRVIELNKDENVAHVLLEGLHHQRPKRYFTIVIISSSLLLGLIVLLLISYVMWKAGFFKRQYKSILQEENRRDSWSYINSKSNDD

Experiment [8] can be described thus: calorie-restriction mimetic ROS inhibitors, yeast – validation compound set, pilot screen (AID 2706;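 active means superoxide response below 65% of plate, a cut near 3 SD across the whole screen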;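 further: yeast exposed to compound for one week at 30 degrees C before staining; 100% = mean of all compound wells on the same plate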). The settings on record: S. cerevisiae aging, superoxide DHE fluorescence; at 10 µM; stronger effect = lower value.
In experiment [9] the target is Beta-adrenergic receptor kinase 1 (Homo sapiens) (UniProt P25098). Briefly: GRK2 binders displacing RNA aptamer, biochemical, validation, human GRK2, bead flow cytometry (AID 488806;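 active means aptamer binding inhibition above 30%, about 3 SD of noise from non-fluorescent compounds; inactive means inhibition at or below 30%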). Particulars: bead-bound GRK2, FAM-aptamer displacement, at 10 µM, stronger effect = higher value.
Beta-adrenergic receptor kinase 1 (Homo sapiens), sequence (P25098 whole entry, looked up): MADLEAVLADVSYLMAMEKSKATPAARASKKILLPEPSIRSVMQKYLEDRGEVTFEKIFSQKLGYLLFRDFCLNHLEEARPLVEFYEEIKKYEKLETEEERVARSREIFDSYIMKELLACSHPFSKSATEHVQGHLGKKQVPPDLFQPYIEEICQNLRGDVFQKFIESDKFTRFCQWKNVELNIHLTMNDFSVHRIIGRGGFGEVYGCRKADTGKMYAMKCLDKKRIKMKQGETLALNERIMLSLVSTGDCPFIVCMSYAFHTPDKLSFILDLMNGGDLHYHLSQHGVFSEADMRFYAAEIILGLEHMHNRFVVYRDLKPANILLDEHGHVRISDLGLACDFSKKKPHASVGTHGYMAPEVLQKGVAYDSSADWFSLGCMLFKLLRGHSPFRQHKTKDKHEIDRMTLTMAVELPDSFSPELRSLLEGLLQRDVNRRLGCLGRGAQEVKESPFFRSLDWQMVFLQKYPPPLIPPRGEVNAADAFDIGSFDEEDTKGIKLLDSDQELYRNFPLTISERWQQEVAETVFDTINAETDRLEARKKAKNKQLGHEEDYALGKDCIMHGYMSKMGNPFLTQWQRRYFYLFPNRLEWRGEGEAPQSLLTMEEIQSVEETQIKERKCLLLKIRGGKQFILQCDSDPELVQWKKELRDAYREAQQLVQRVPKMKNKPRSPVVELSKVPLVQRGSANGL
Experiment [10] addresses Beta-2 adrenergic receptor (Homo sapiens) (UniProt P07550). Briefly: agonist-induced loss of surface beta2AR – cell-based, FAP fluorogen, flow cytometry, validation set, pilot screen (AID 504459;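 active means percent response above 42, roughly 3 SD of non-fluorescent test compounds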;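 further: agonist-driven loss of surface beta2AR via internalization measured by FAP dye flow cytometry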). The settings on record: Am2.2-beta2AR cells, at 10 µM, stronger effect = higher value.
Experiment [11] deals with AP-2 complex subunit beta (Homo sapiens) (UniProt P63010). Briefly: beta-arrestin/AP2 interaction blockers – biochemical, validation set, GST-AP2 beads, flow cytometry, pilot screen (AID 504541;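 active means inhibition above 54%, about 3 SD of non-fluorescent compounds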;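 further: AP2 carries R879A mutation and is captured from E. coli lysate; bead-bound FITC arrestin peptide fluorescence measuring arrestin peptide binding to AP2; 0% = DMSO wells and 100% = excess unlabeled arrestin peptide control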). Particulars: FITC arrestin peptide, at 10 µM, stronger effect = higher value, AP2 beta2 appendage fragment, R879A mutant.
AP-2 complex subunit beta (Homo sapiens), sequence (P63010 whole entry, looked up, the tested form may be a part, one chain of several): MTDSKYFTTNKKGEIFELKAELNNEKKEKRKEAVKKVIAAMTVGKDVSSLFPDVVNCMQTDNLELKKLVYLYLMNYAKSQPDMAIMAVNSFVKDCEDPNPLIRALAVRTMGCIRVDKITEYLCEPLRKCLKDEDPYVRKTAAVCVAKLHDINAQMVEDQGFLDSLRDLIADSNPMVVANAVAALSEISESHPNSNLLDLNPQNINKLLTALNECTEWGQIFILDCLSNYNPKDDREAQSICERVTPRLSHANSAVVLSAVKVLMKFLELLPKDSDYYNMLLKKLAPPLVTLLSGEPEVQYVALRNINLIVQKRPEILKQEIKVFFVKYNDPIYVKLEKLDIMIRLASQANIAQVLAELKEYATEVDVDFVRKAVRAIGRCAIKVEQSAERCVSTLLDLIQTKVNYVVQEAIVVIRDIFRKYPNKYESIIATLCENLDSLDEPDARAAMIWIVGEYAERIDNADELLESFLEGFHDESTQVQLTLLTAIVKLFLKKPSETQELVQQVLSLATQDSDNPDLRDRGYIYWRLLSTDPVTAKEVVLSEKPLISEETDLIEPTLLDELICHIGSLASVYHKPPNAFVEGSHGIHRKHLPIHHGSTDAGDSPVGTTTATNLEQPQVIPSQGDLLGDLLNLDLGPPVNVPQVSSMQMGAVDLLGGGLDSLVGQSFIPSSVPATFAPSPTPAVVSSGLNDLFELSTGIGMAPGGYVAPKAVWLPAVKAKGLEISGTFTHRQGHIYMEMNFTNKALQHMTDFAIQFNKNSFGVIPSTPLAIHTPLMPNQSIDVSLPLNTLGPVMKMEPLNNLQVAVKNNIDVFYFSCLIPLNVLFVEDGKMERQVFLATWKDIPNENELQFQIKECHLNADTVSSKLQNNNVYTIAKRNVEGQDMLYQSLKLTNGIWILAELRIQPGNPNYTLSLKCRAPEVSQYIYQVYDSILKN
Experiment [12] can be described thus: cytosolic pH regulators acting via V-ATPase – S. cerevisiae, pHLuorin, HTS validation (AID 504600; in the data active means response above about 15%;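 further: plate controls were DMSO for no effect and reference compound for full effect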). The settings on record: V-ATPase proton transport, at 10 µM, stronger effect = higher value.
Experiment [13] concerns anti-desmoglein-3 scFv antibody binding to human DSG3. As to the kind of experiment: blockers of pathogenic pemphigus antibody–desmoglein-3 binding – biochemical, validation compound set, bead-based, flow cytometry, pilot screen (AID 588368;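 active means binding below the plate cutoff, the plate median minus 3 SD, with a reading above zero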;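 further: signal is the median channel fluorescence of bead-bound GFP antibody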). The settings on record: Protein G beads, DSG3-Fc, scFv-GFP binding, at 10 µM, stronger effect = lower value.
Experiment [14] is described as follows: Nile Red efflux blockade in pump-expressing yeast – validation compound set, multiplex, phenotypic, pilot screen (AID 588506;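 active means efflux inhibition above 0.42, the validation set average plus 4 SD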;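 further: Nile Red retained in cells so higher fluorescence means more efflux inhibition; 0 = negative control wells and 1 = enniatin B 25 µM full block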). Particulars: S. cerevisiae pump-expressing triplex, Nile Red efflux flow cytometry; at 10 µM; stronger effect = higher value; the pumps come from Candida albicans.
For experiment [15], the target named is ATP-binding cassette sub-family B member 6 (Homo sapiens) (UniProt Q9NP58). Briefly: blockers of ABCB6-driven porphyrin uptake – K562-ABCB6 cells, flow cytometry, validation set, pilot screen (AID 588550;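 active means inhibition above the screen-wide mean plus 3 SD, about 51%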;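 further: 0% = DMSO wells and 100% = benzethonium chloride 70 µM positive control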). The settings on record: K562-ABCB6 porphyrin accumulation, 1 h, at 10 µM, stronger effect = higher value.
ATP-binding cassette sub-family B member 6 (Homo sapiens), sequence (Q9NP58 whole entry, looked up): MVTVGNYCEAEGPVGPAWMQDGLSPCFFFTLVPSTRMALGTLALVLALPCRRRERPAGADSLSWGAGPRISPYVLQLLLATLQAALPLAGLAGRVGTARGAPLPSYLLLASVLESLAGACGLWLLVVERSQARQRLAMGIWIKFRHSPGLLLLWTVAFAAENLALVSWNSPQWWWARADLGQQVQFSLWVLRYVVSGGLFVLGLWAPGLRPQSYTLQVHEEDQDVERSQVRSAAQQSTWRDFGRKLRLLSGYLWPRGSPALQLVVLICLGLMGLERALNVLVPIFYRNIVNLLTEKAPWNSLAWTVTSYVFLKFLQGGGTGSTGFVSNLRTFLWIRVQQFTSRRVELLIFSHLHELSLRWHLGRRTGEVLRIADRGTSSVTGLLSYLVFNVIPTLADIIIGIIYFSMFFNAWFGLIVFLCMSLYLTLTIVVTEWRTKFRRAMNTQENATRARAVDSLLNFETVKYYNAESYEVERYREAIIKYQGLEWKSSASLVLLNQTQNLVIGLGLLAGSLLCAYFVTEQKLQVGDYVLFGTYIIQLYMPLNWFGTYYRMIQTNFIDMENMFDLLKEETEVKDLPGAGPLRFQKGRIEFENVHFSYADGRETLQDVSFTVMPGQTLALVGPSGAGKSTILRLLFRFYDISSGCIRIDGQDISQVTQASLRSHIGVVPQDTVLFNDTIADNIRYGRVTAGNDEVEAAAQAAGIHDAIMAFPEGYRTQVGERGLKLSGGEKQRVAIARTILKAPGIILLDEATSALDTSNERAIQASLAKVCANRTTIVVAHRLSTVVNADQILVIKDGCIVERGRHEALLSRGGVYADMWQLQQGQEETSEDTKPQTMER
A short description of experiment [16]: AML differentiation inducers, ER-HoxA9 marrow cells – cell-based, GFP/MAC1 double positive, flow cytometry, validation set, primary screen (AID 588685;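 active means differentiation response of at least 50%, scaled between solvent and reference control, from cells with both markers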;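 further: compound exposure lasts four days before antibody staining and flow analysis; 0% = DMSO wells and 100% = 5 µM fulvestrant positive control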). Particulars: stronger effect = higher value, normalized: vehicle 0, fulvestrant 100.

Inconclusive results are not listed. The source made the active and inactive calls.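 How the source made its calls, unless noted: active means GFP response, as percent of the DMSO control, above the screen-wide mean plus 3 SD, about 139; inconclusive means no response measured because the compound's own fluorescence interfered; inactive means the rest.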

Beta-2 adrenergic receptor (Homo sapiens), sequence (P07550 whole entry, looked up): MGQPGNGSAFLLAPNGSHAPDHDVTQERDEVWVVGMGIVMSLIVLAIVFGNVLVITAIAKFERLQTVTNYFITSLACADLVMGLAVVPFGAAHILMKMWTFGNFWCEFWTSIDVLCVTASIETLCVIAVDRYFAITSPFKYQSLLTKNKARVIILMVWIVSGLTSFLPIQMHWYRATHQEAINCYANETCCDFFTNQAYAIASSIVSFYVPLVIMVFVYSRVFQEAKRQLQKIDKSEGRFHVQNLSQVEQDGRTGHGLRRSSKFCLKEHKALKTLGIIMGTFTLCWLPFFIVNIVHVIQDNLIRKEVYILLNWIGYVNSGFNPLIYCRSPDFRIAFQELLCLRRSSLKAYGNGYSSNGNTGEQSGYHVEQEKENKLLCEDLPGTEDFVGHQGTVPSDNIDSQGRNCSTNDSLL

`O=c1nc2sc3ccccc3n2c(=O)n1-c1ccc(Cl)cc1`: the percent of DMSO control GFP in experiment [1] is 105% (inactive). For the same molecule, the GFP response vs DMSO is 97.2% (inactive) in experiment [2] and 96.6% (inactive) in experiment [4]. The percent response of DMSO control in [3] is 108% (inactive). Further, the GFP response, % of DMSO in experiment [5] is 99.7% (inactive). Moreover, the double positive events in experiment [6] amounted to 64.1%. In [6], the vesicle binding response was 232% (inactive). The inhibition in experiment [7] was -12.9% (inactive); in experiment [11], -5.72% (inactive); in experiment [15] it was 11% (inactive). For the same molecule, the superoxide response (% of plate) in experiment [8] is 110% (inactive). Moreover, the aptamer binding inhibition in experiment [9] is -3% (inactive). The response in [10] was -10.3% (inactive); in experiment [12] it was 1.03% (inactive). For the same molecule, in experiment [13], the binding (% of control) was 96.4% (inactive). The efflux inhibition (fraction of control) in experiment [14] is -0.14 (inactive). Further, in [16], the differentiation response is 3.18% (inactive).
In the case of `COc1ccc(C2C3=C(CC(C)(C)CC3=O)N(C)C3=C2C(=O)CC(C)(C)C3)cc1`, the percent of DMSO control GFP in experiment [1] was 101% (inactive). Also, the GFP response vs DMSO is 99.6% (inactive) in [2] and 110% (inactive) in experiment [4]. In addition, in [3], the percent response of DMSO control is 88% (inactive). Besides, the GFP response, % of DMSO in [5] is 118% (inactive). For the same molecule, the double positive events in [6] came to 62.6%. Also, the vesicle binding response in experiment [6] is 173% (inactive). The inhibition in experiment [7] was 4.84% (inactive); in experiment [11], 2.92% (inactive); in experiment [15] it was 3% (inactive). In addition, the superoxide response (% of plate) in experiment [8] is 104% (inactive). Moreover, the aptamer binding inhibition in experiment [9] was 5% (inactive). Besides, the response in experiment [10] is -20.5% (inactive); in experiment [12] it was -12.8% (inactive). Further, the binding (% of control) in [13] is 100% (inactive). Also, the efflux inhibition (fraction of control) in experiment [14] was -0.09 (inactive). Moreover, the differentiation response in experiment [16] was 3.88% (inactive).
With `Cc1ccc(C2CC(=O)C(C=NCCN3CCN(CC(=O)Nc4cc(C)cc(C)c4)CC3)=C(O)C2)cc1` (stereo not given), the percent of DMSO control GFP in experiment [1] is 103% (inactive). For the same molecule, the GFP response vs DMSO is 103% (inactive) in experiment [2] and 108% (inactive) in [4]. Moreover, the percent response of DMSO control in [3] is 97.6% (inactive). In experiment [5], the GFP response, % of DMSO was 105% (inactive). This molecule also registered a double positive events in experiment [6] of 60.5%. The vesicle binding response in [6] is 196% (inactive). The inhibition in experiment [7] was -17.2% (inactive); in experiment [11], -1.73% (inactive); in [15], 13% (inactive). The superoxide response (% of plate) in [8] was 102% (inactive). In addition, the aptamer binding inhibition in experiment [9] was -3% (inactive). In addition, the response in [10] was -1.95% (inactive); in experiment [12], -0.35% (inactive). Further, the binding (% of control) in [13] is 103% (inactive). Also, the efflux inhibition (fraction of control) in experiment [14] is -0.05 (inactive). Further, in [16], the differentiation response is -16.3% (inactive).
Turning to `CSc1cccc(NC(=O)/C=C/c2ccccc2)c1`, the percent of DMSO control GFP in experiment [1] is 91.3% (inactive). Further, the GFP response vs DMSO in experiment [2] is 90.5% (inactive); in [4], 83.1% (inactive). Moreover, in [3], the percent response of DMSO control was 88.6% (inactive). Moreover, the GFP response, % of DMSO in [5] was 80.5% (inactive). This molecule also showed a double positive events in experiment [6] of 62.5%. In [6], the vesicle binding response was 219% (inactive). The inhibition in [7] is 15.2% (inactive); in experiment [11], 7.39% (inactive); in experiment [15], 10% (inactive). In addition, the superoxide response (% of plate) in experiment [8] was 114% (inactive). In addition, the aptamer binding inhibition in experiment [9] was 1% (inactive). Further, the response is 1.66% (inactive) in experiment [10] and 1.17% (inactive) in experiment [12]. Besides, the binding (% of control) in experiment [13] is 104% (inactive). Besides, the efflux inhibition (fraction of control) in [14] was -0.38 (inactive). The differentiation response in [16] was 9.01% (inactive).
As to `CCCCCCCCNC(C)C(O)c1ccc(SC(C)C)cc1` (stereo not given), in experiment [1], the percent of DMSO control GFP is 93.5% (inactive). Further, the GFP response vs DMSO in experiment [2] is 130% (inactive); in experiment [4], 85.3% (inactive). The percent response of DMSO control in [3] was 102% (inactive). Besides, the GFP response, % of DMSO in experiment [5] is 92.2% (inactive). This molecule came in with a double positive events in [6] of 38.1%. For the same molecule, the vesicle binding response in experiment [6] was 47.2% (active). Moreover, the inhibition was -12% (inactive) in [7], 15.9% (inactive) in experiment [11] and 11% (inactive) in experiment [15]. For the same molecule, the superoxide response (% of plate) in [8] was 115% (inactive). The aptamer binding inhibition in [9] is -13% (inactive). The values for the response in experiment [10] and in experiment [12] were 10.9% (inactive) and -2.14% (inactive), respectively. Further, the binding (% of control) in [13] was 109% (inactive). In [14], the efflux inhibition (fraction of control) was -0.17 (inactive). Moreover, the differentiation response in experiment [16] is 2.46% (inactive).
